Laboratory results published in PubChem BioAssay AID2597 (National Center for Advancing Translational Sciences (NCATS), 2010).
Records with an inconclusive call do not appear. Unmarked numbers belong to inactive results. Active and inactive are the calls of the source. Calls follow the shape of the dose curve; as a rule, active = well fitted curve in the direction sought with a large enough effect; inconclusive = small, poorly fitted or top-dose-only effect, or effect the other way, or another doubt; inactive = no such curve, though single readings can be large or run the other way.

biological target: Lysosomal acid glucosylceramidase (Homo sapiens) (UniProt P04062); assay: qHTS Assay for Inhibitors and Activators of N370S glucocerebrosidase as a Potential Chaperone Treatment of Gaucher Disease: Purified N370S Glucocerebrosidase; conditions: purified N370S GC, 4-MU-glucoside fluorescence, 40 min; series mostly up to 76.9 µM; activity change, negative = inhibition: at the top concentration
Sequence (P04062 whole entry N409S): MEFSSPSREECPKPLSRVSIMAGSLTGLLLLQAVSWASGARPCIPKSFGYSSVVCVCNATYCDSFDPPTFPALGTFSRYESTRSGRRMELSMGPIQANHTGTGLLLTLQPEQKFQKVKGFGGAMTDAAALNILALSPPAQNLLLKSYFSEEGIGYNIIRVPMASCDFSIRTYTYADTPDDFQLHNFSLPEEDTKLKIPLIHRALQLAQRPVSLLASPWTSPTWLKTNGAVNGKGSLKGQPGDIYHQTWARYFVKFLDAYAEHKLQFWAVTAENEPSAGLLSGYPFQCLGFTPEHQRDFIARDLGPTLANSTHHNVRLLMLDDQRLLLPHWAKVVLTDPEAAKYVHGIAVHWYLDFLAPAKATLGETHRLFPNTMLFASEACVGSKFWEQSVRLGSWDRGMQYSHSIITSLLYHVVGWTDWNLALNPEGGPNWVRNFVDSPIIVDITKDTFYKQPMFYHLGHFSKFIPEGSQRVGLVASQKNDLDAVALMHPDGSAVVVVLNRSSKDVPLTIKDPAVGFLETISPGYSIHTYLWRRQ
Excerpt: NIH Chemical Genomics Center [NCGC] NIH Molecular Libraries Probe Production Centers Network [MLPCN] MLPCN Grant: MH086442-01 Assay Submitter (PI): Wei Zheng Glucocerebrosidase (GC) catalyzes the hydrolysis of beta-glucocerebroside to glucose and ceramide in lysosomes. Mutations in the glucocerebrosidase gene result in Gaucher disease, an autosomal recessive lysosomal storage disorder. Many of the mutations encountered in patients with Gaucher disease are missense alterations that may cause misfolding, decreased stability and/or mistrafficking of this lysosomal protein. […] These inhibitors include iminosugar analogs and three non-iminosugar inhibitors identified from a previous HTS of 62,000 compounds with the wild type recombinant enzyme. However, the enhancement of enzyme activity by the chaperone action of an enzyme inhibitor must be balanced against the direct inhibition of the enzyme. An enzyme activator could also function as a chaperone by binding to the enzyme and helping to correct its misfolding and mistrafficking. While activators for GC have not yet been identified, they may have better therapeutic potential than inhibitors. Therefore the discovery and development of chemical activators may provide a new strategy for the chaperone therapy. We have optimized a new assay using N370S mutant GC derived from the spleen of a Gaucher patient. […] In addition, the MLPCN compound library has expanded, which increases the chance of finding new and better probes. This assay characterizes compound activity using purified mutant enzyme instead of tissue homogenate. Compound activity differences may be due to the absence of endogenous cofactors found in tissue homogenate.
NCGC Assay Protocol Summary: This is a fluorogenic enzyme assay with 4-methylumbelliferyl-beta-D-glucopyranoside as the substrate and purified N370S glucocerebrosidase as the enzyme preparation. Upon the hydrolysis of this fluorogenic substrate, the resulting product, […] which can be detected by a standard fluorescence plate reader. Data were normalized to the controls for basal activity (without enzyme) and 100% activity (with enzyme). The AC50 values were determined from concentration-response data modeled with the standard Hill equation. Assay buffer: 50 mM citric acid (titrated with potassium phosphate to pH 5.0), 100 mM potassium chloride, 10 mM sodium chloride, 1 mM magnesium chloride, 0.01% Tween-20. 1536-well assay protocol: (1) Add 2 ul/well of glucocerebrosidase enzyme solution (5 nM final) (2) Add 23 nL compounds in DMSO solution. The final titration was 0.5 nM to 58 uM. (3) Add 2 ul of substrate (1 mM final) (4) Incubate at 37C for 40 min. (5) Add 2 ul stop solution (1M NaOH and 1M Glycine mixture, pH 10) (6) Detect the assay plate in a ViewLux plate reader (PerkinElmer) with Ex=365 nm and Em=440nm. Keywords: Glucocerebrosidase, beta-glucosidase, Gaucher Disease, pharmacological chaperone, chaperone therapy, high throughput screening, glucocerebrosidase inhibitor, MLSMR, MLSCN, NIH Roadmap, qHTS and NCGC

SMILES | Potency | activity change, negative = inhibition
Cc1cc(C)cc(N(CC(=O)NC2CCCCCC2)S(=O)(=O)c2c(C)[nH]c(=O)[nH]c2=O)c1 | 1.58 µM (active) | –
O=S(=O)(c1ccc2c(c1)OCCO2)N1CCN(c2nc(-c3ccccc3)nc3ccccc23)CC1 | – | -8.13%
O=S(=O)(Cc1ccccc1)N1CCN(c2nc(-c3cccs3)nc3ccccc23)CC1 | – | -7.06%
O=S(=O)(c1cccc(C(F)(F)F)c1)N1CCN(c2nc(-c3cccs3)nc3cc(Cl)ccc23)CC1 | – | -2.84%
O=S(=O)(c1ccc(F)cc1)N1CCN(c2nc(-c3ccc(F)cc3)nc3cc(Cl)ccc23)CC1 | – | 12.5%
O=S(=O)(c1ccc2ccccc2c1)N1CCN(c2nc(-c3cccs3)nc3ccccc23)CC1 | – | 3.55%
c1csc(-c2nc(NCC3CCCO3)c3ccccc3n2)c1 (centres undefined) | – | -4.41%
O=S(=O)(c1ccc2c(c1)OCCO2)N1CCN(c2nc(-c3cccs3)nc3ccccc23)CC1 | – | -9.01% [at 57.5 µM]
NS(=O)(=O)c1ccc(S(=O)(=O)N2CCN(c3nc(-c4cccs4)nc4ccccc34)CC2)cc1 | – | -5.7% [at 57.5 µM]
COc1ccc(-c2nc(N3CCN(S(=O)(=O)c4ccc(C)cc4)CC3)c3ccccc3n2)cc1 | – | 0.376%
O=S(=O)(c1ccc(Cl)cc1)N1CCN(c2nc(-c3cccc(Br)c3)nc3ccccc23)CC1 | – | -1.13%
COc1ccc(-c2nc(N3CCN(S(=O)(=O)c4ccccc4)CC3)c3ccccc3n2)cc1 | – | -1.92%
O=S(=O)(c1cccc2ccccc12)N1CCN(c2nc(-c3cccs3)nc3ccccc23)CC1 | – | -3%
O=S(=O)(c1ccccc1Cl)N1CCN(c2nc(-c3cccs3)nc3ccccc23)CC1 | – | 1.47%
O=S(=O)(c1ccc(Cl)cc1)N1CCN(c2nc(-c3ccc(Cl)cc3)nc3ccccc23)CC1 | – | -6.99%
O=S(=O)(c1ccc(F)cc1)N1CCN(c2nc(-c3cccs3)nc3cc(Cl)ccc23)CC1 | – | 18.9%
O=S(=O)(c1ccc(F)cc1)N1CCN(c2nc(-c3cccc(Br)c3)nc3ccccc23)CC1 | – | -3.8%
O=S(=O)(c1ccccc1C(F)(F)F)N1CCN(c2nc(-c3cccs3)nc3ccccc23)CC1 | – | -12.1% [at 57.5 µM]
Cc1ccc(S(=O)(=O)N2CCN(c3nc(-c4ccc(F)cc4)nc4cc(Cl)ccc34)CC2)cc1 | – | -2.41%
COc1cccc(S(=O)(=O)N2CCN(c3nc(-c4cccs4)nc4ccccc34)CC2)c1 | – | 4.33%

SMILES | Potency | activity change, negative = inhibition
CC(C)(C)C(=O)OCCNc1nc(-c2ccccc2)nc2ccccc12 | 8.91 µM (active) | –
Cc1ccccc1S(=O)(=O)N1CCN(c2nc(-c3cccs3)nc3ccccc23)CC1 | – | -5.57%
O=C(c1ccc2c(c1)OCCO2)N1CCN(c2nc(-c3cccs3)nc3ccccc23)CC1 | – | -8.39%
O=S(=O)(c1ccc(Cl)cc1)N1CCN(c2nc(Nc3cc(Cl)ccc3O)nc3ccccc23)CC1 | 14.1 µM (active) | –
O=S(=O)(c1ccc(Cl)cc1)N1CCN(c2nc(-c3ccc(F)cc3)nc3cc(Cl)ccc23)CC1 | – | -3.17%
O=S(=O)(c1ccccc1)N1CCN(c2nc(-c3ccc(F)cc3)nc3cc(Cl)ccc23)CC1 | – | 3.68%
N#Cc1ccc(S(=O)(=O)N2CCN(c3nc(-c4cccs4)nc4ccccc34)CC2)cc1 | – | 0.866% [at 57.5 µM]
COc1ccc(-c2nc(N3CCN(S(=O)(=O)c4ccc(F)cc4)CC3)c3ccccc3n2)cc1 | – | 2.48%
S=C(NCCCc1cnc[nH]1)NCCCN(Cc1ccc(Cl)c(Cl)c1)c1ccc(Br)cn1 | 2.51 µM (active) | –
CC(C)(C)c1ccc(S(=O)(=O)N2CCN(c3nc(-c4cccs4)nc4ccccc34)CC2)cc1 | – | -6.34%
Cc1cccc(S(=O)(=O)N2CCN(c3nc(-c4cccs4)nc4ccccc34)CC2)c1 | – | -0.788%
O=S(=O)(c1ccc(F)cc1)N1CCN(c2nc(-c3ccccc3)nc3cc(Cl)ccc23)CC1 | – | 11.3%
CC(C)C(C)NC(=O)CSc1nc2scc(-c3ccco3)c2c(=O)n1-c1ccccc1 (centres undefined) | – | 2.6% [at 57.5 µM]
Cc1ccc(-c2nc(N3CCN(S(=O)(=O)c4ccc(F)cc4)CC3)c3ccc(Cl)cc3n2)cc1 | – | -0.326%
COc1ccc(S(=O)(=O)N2CCN(c3nc(-c4cccs4)nc4ccccc34)CC2)cc1 | – | -1.81%
O=S(=O)(c1ccc(Cl)cc1)N1CCN(c2nc(-c3cccs3)nc3ccccc23)CC1 | inactive | –
O=S(=O)(c1cccs1)N1CCN(c2nc(-c3cccs3)nc3ccccc23)CC1 | – | 8.37%
Cc1ccc(S(=O)(=O)N2CCN(c3nc(-c4cccs4)nc4ccccc34)CC2)cc1 | inactive | –
OCCNc1nc(-c2cccs2)nc2ccccc12 | – | -5.11%
